Assay results as given in PubChem BioAssay AID620 (Sanford-Burnham Center for Chemical Genomics, 2007).
About 360 (0.41%) of roughly 87,000 compounds were called active. The full list was thinned out, with actives kept by preference. Unmarked numbers belong to inactive results. Cut-off read from the data, not from the text of the source: active = cytotoxicity above about 50%; inactive = the rest.

Assay: HT1080 cell viability loss – fluorescence readout (AID 620);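 note: cells exposed to compound overnight then 4 h with Alamar Blue; 0% = vehicle DMSO and 100% = killing control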
Settings: at 10 µM, active compounds read high

| SMILES | cytotoxicity |
| --- | --- |
| CCOC(=O)c1cc(-c2ccc(C)o2)nn1CCC#N | 0.3% |
| COc1ccc(S(=O)(=O)Nc2cc(Cl)ccc2OC)cc1 | 70.9% (active) |
| COc1cc(C2C(C#N)=C(N)Oc3cc(N(C)C)ccc32)cc2c1OCO2 (configuration not stated) | 63.3% (active) |
| CS(=O)(=O)N1CCN(c2ccccc2NC(=O)c2ccc(-c3ccc(Cl)cc3Cl)o2)CC1 | 6% |
| COc1ccc2[nH]c(=O)c(C(c3nnnn3C3CCCC3)N3CCN(Cc4ccc5c(c4)OCO5)CC3)cc2c1 (configuration not stated) | -0.4% |
| O=c1cc(-c2ccccc2)[nH]c2ccccc12 | 67.1% (active) |
| CC(=O)c1c(C)[nH]c(C(=O)N2CCN(c3ncccn3)CC2)c1C | -1.6% |
| O=C(O)Cc1ccc(C(=O)c2cccs2)s1 | 6.9% |
| Cc1cc(C(=O)NCCN2CCN(c3cccc(Cl)c3)CC2)n(-c2ccccc2)n1 | 55.9% (active) |
| CCN(CC)CCNC(=O)c1c(O)c2c([nH]c1=O)CCCC2 | 0.6% |
| CN1C(=O)CSc2ccc(NC(=O)N3CCN(c4ccccn4)CC3)cc21 | -6.2% |
| COC(=O)COc1ccc(S(=O)(=O)Nc2cc(OC)ccc2OC)cc1 | 2.6% |
| CC1CCCCC1NC(=O)CCn1c(=O)oc2ccccc21 (configuration not stated) | -4% |
| Cc1cccc(C)c1-n1c(C)cc(/C=C2\NC(=O)NC2=O)c1C | 15.3% |
| CCOc1ccc(NC(=O)c2cc3cc4ccc(OC)cc4nc3o2)cc1 | -4.9% |
| COC(=O)c1sc(N)c(C(=O)OC)c1COC(=O)c1c(C)noc1C | 50.8% (active) |
| COc1ccc(Br)cc1/C(C)=N/NC1=NCCN1 | -8.6% |
| Cc1cc(C)n(Cc2ccccc2F)c(=O)c1C#N | 4.8% |
| c1ccc(-c2nnc3sc(-c4cc5ccccc5o4)nn23)cc1 | -3.1% |
| CC1=CC(C)(C)Nc2ccc(OC(=O)c3ccco3)cc21 | 59.2% (active) |
| Brc1ccc(-c2cn3cccnc3n2)cc1 | 9.4% |
| COc1cc(NC(=O)c2nccnc2C(=O)O)cc(OC)c1 | -8% |
| O=C(N1CCN(CCO)CC1)N1c2ccccc2C=Cc2ccccc21 | 3.2% |
| O=C(Nc1ccccc1N1CCN(C(=O)c2ccc(Cl)cc2)CC1)c1cc2ccccc2o1 | 1.6% |
| CC(C)(C)c1ccc(C(=O)Nc2cnccn2)cc1 | -0.1% |

| SMILES | cytotoxicity |
| --- | --- |
| CC1CCCCN1C(=O)CSc1ccc(-c2ccc(F)cc2)nn1 (configuration not stated) | -10.9% |
| Cc1nnc2sc(-c3cc4ccccc4o3)nn12 | 0.8% |
| O=C(NCc1ccccn1)C1CCCN(Cc2cnn(-c3ccccc3)c2-n2cccc2)C1 (configuration not stated) | -8.2% |
| CCc1nc2c(sc3nc4c(cc32)COC(C)(C)C4)c(=O)n1Cc1ccco1 | 1.2% |
| CC(C)Cn1c(=O)c2c(c3ccccc31)OC(C)C(=O)N2 (configuration not stated) | -0.6% |
| Nc1cccc2cnccc12 | 20.7% |
| CC(=O)Oc1ccc(C)cc1-n1nc2ccccc2n1 | -18.3% |
| COc1ccc(C2=NOC(C(=O)NCc3ccco3)C2)cc1OC (configuration not stated) | 46.5% |
| O=C(c1ccccc1F)N1CCN(c2cccc(C(F)(F)F)c2)CC1 | -6.8% |
| Cc1ccc(-c2csc3ncnc(NCCN4CCOCC4)c23)cc1 | -10.9% |
| O=C(CCCN1C(=O)c2ccccc2C1=O)Nc1ccc(S(=O)(=O)N2CCOCC2)cc1 | 14.1% |
| CC1=C(C)CC(C(=O)NCC(=O)c2ccccc2)C(C(=O)O)C1 (configuration not stated) | -5% |
| Cc1cc(NC(=O)COC(=O)c2ccc(S(=O)(=O)N3CCCc4ccccc43)cc2)no1 | 52.4% (active) |
| Nc1nonc1C(=O)NCCNCc1cc(Br)ccc1OCc1ccc(F)cc1 | 21.8% |
| COCCCNC(=O)CC(NS(=O)(=O)c1ccc(Cl)cc1)c1ccco1 (configuration not stated) | -9.5% |
| COC(=O)[C@@]1(Cc2ccc(F)cc2)[C@H]2c3cc(C(=O)N4CCCC4)n(CCc4ccc(O)c(O)c4)c3C[C@H]2CN1C(=O)c1ccccc1 | -15.9% |
| O=C(c1cc(-c2ccccc2)nc2ccccc12)N1CCN(c2ccccn2)CC1 | -0.4% |
| O=c1[nH]c(=O)n([C@H]2C[C@H](O)[C@@H](CO)O2)cc1F | 58.1% (active) |
| CCCCCCCCCCCCCCCC(O)C(N)CO (configuration not stated) | 58.2% (active) |
| CN(C)c1ccc(C(=O)c2ccc(N(C)C)c3ccccc23)cc1 | 69.6% (active) |
| Cn1c(=O)c2c(nc(SCCN3CCOCC3)n2Cc2ccc(Cl)cc2)n(C)c1=O | -7% |
| Cn1cc(/C=N/n2cnc3sc4c(c3c2=O)CCCC4)c2ccccc21 | -0.6% |
| Cn1c(=O)c2c(nc(NCc3ccccc3)n2Cc2ccc(F)cc2)n(C)c1=O | -1.5% |
| O=C(O)c1n[nH]c2c1CCCC2 | -12.7% |
| O=C(O)C1C2CCC(O2)C1C(=O)Nc1cnn(Cc2ccccc2)c1 (configuration not stated) | 13% |

| SMILES | cytotoxicity |
| --- | --- |
| COC(=O)Cn1nc(-c2ccccc2)c2ccccc2c1=O | 5.9% |
| O=C(NCc1ccccn1)[C@@H]1C[C@H]1[C@@H](NP(=O)(c1ccccc1)c1ccccc1)c1ccccc1 | -17.9% |
| CCOC(=O)c1c(C)[nH]c(C(=O)OCC(=O)N2CCc3ccccc32)c1C | -4.1% |
| COc1cccc(-c2cc(C(=O)Nn3cnnc3)c3ccccc3n2)c1 | 11.6% |
| COc1ccc(-n2cnc3cc(NCc4cccs4)ccc32)cc1 | 1.1% |
| O=C(c1cccc(F)c1)N1CCN(Cc2c[nH]c3ccccc23)CC1 | 2.4% |
| O=C(Nc1ccc(N2CCOCC2)c(Cl)c1)c1cc2ccccc2o1 | 89.6% (active) |
| Nc1c(C(=O)NCc2ccc(F)cc2)c2nc3ccccc3nc2n1CCCN1CCOCC1 | 0.2% |
| C/C=C(\CS(=O)(=O)c1ccccc1)S(=O)(=O)c1ccccc1 | -9.9% |
| CCOc1ccccc1C(=O)N1CCN(c2cccc(Cl)c2)CC1 | 50.8% (active) |
| O=C(Nc1ccccc1N1CCCCC1)c1ncoc1-c1ccc(F)cc1 | -6.7% |
| C=CCn1c(N2C(=O)CC(Cc3ccccc3)C2=O)nc2ccccc21 (configuration not stated) | 5.8% |
| O=C1C2CCCN2C(c2cccc(F)c2)N1c1cccc(Cl)c1 (configuration not stated) | 8.3% |
| CC1CCCN(S(=O)(=O)c2ccc(NC(=O)CN3CCN(C)CC3)cc2)C1 (configuration not stated) | -6.1% |
| CCn1c(SCc2ccccc2)nnc1-c1ccc(S(=O)(=O)N2CCCCC2)cc1 | -8.1% |
| CCc1ccc(OC)c(S(=O)(=O)Nc2ccccc2C)c1 | 3.8% |
| CCOC(=O)c1[nH]c2c(c1C)C(=O)CC(c1ccco1)C2 (configuration not stated) | 66% (active) |
| Cc1cc(=O)c2ccccc2[nH]1 | 26.5% |
| CCOC(=O)c1c(C)oc2cc3c(C(=O)OCC)c(C)oc3cc12 | -0.1% |
| COc1ccc(N(CC(=O)Nc2cc(C)ccc2OC)S(=O)(=O)c2c(C)noc2C)cc1 | -2.6% |
| Cc1ccc(-c2nc(CS(=O)CC(=O)NC3CCC(C)CC3)c(C)o2)cc1 (configuration not stated) | -9.8% |
| COc1ccc(Nc2nc(N3CCCC3)c3ccccc3n2)cc1 | 19.5% |
| COc1ccc2c(Cl)c(-c3nnc4n3CCCCC4)sc2c1 | -8.8% |
| COc1ccc(-c2cnc3nc[nH]c(=O)c3n2)cc1 | -12.3% |
| OCCc1ccc(-c2ccc(Cl)cc2)o1 | 0.4% |

| SMILES | cytotoxicity |
| --- | --- |
| COC(=O)[C@@H]1C[C@H]2CC[C@H](O)C[C@H]2N1Cc1ccc(-c2ccccc2)cc1 | 68.8% (active) |
| O=C(CNC(=O)c1ccc(Br)o1)Nc1cccc(-c2cnc3ccccc3n2)c1 | -7.7% |
| CCOC(=O)c1csc(NC(=O)C2CCCCC2)n1 | -6.3% |
| CC(=O)c1ccc(Oc2cc(C)nc(-n3nc(C)cc3C)n2)cc1 | 50.3% (active) |
| Oc1ccc(-c2csc(-c3ccccc3)n2)cc1O | 15.6% |
| Cc1ccc2[nH]c(=O)c(CN(Cc3ccco3)C(=O)c3cccs3)cc2c1 | 4.9% |
| CCOC(=O)CSC1=C(C#N)C(c2ccc(C)o2)CC(=O)N1 (configuration not stated) | 59.5% (active) |
| COC(=O)c1ccc(C)c(NS(=O)(=O)c2ccc(OC)c(OC)c2)c1 | 4% |
| Cc1ccc2nc(SCC(=O)Nc3cc(C(F)(F)F)ccc3N3CCOCC3)[nH]c2c1 | 62.5% (active) |
| Cn1c(=N)n(CC(O)c2cccc3ccccc23)c2ccccc21 (configuration not stated) | 57.8% (active) |
| Cn1c(=O)[nH]c(=O)c2c1nc(CN1CCN(c3ccccc3F)CC1)n2CC(N)=O | -7.3% |
| COCCOC(=O)c1[nH]c2c(c1C)C(=O)CC(c1cc(OC)ccc1OC)C2 (configuration not stated) | -3.5% |
| CN1CCC(N(C)C(=O)c2ccccc2Nc2ccc(SC(F)F)cc2)CC1 | 5.3% |
| COc1ccc(CCNc2nnc(Sc3nnnn3-c3ccccc3)s2)cc1OC | 57.2% (active) |
| Clc1ccc(C2C3=C(Nc4ncnn42)c2ccccc2CC3)cc1 (configuration not stated) | -2.4% |
| Cc1ccc(S(=O)(=O)N2CCN(C(=O)c3ccc(OCc4c(C)noc4C)cc3)CC2)cc1 | -2.3% |
| COc1cc(CNc2cc(C)ccc2C)cc(OC)c1OC | -14.1% |
| COC(=O)c1cc2ccsc2n1CC(=O)N(C)c1ccccc1 | -3.5% |
| COc1cc(OC)cc(-c2nnc(SCC(=O)N3CCCC3)o2)c1 | 9% |
| N#CC1=C(N)Oc2cc(O)ccc2C1c1ccncc1 (configuration not stated) | -6.2% |
| Cc1c(C(=O)OCCOC(C)C)[nH]c2c1C(=O)CC(C)(C)C2 | -5.6% |
| CCCCN(C(=O)CNC(=O)c1ccco1)C(C(=O)NC1CCCCC1)c1ccc(OC)cc1OC (configuration not stated) | -14.5% |
